This is an account of results in PubChem BioAssay (NCI).

What all share (assay): NCI-60 one-dose screen, 48 h (100 = growth as untreated, 0 = no growth, -100 = all killed)
Conditions in all cases: 10 µM unless noted

For assay [1], the system named is NCI-H23 lung.
Assay [2] concerns NCI-H226 lung.
Assay [3] relates to NCI-H322M lung.
Assay [4] deals with HOP-62 NSCLC.
In assay [5] the test system is NCI-H460 lung.
Assay [6] has as its system NCI-H522 lung.
Assay [7] relates to A549/ATCC NSCLC.
For assay [8], the system named is 786-0 renal.
Assay [9] concerns COLO 205 colon.
Assay [10] has as its system DU-145 prostate.
Assay [11] deals with K-562 leukemia.
Assay [12] relates to MALME-3M melanoma.
In assay [13] the test system is MDA-MB-231 breast.
For assay [14], the system named is RXF 393 renal.
Assay [15] has as its system SF-268 CNS.
In assay [16] the test system is SF-539 CNS.
Assay [17] has as its system UACC-257 melanoma.
The test system of assay [18] is M14 melanoma.
The test system of assay [19] is HCT-15 colon.
The test system of assay [20] is SF-295 CNS.

This is part of a sample that, as a whole, favours compounds with a hit. Of some 83,000 tested, about 20% had one in any assay.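 Plates (96-well) were seeded with cells, treated with compound at one concentration, and incubated for 48 hours before percent growth was determined.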 A number with no mark means an inactive call. The source made the active and inactive calls. How the source made its calls: active means growth percent below 10; inactive means the rest.

Consider `O=[N+]([O-])c1cnc(Sc2ccncn2)c([N+](=O)[O-])c1`, for which the growth in assay [1] was 103%; in assay [2], 99.6%; in [3], 108%; in assay [4], 99.3%; in assay [5], 100%; in assay [6] it was -83.1% (active). Besides, the growth in assay [7] is 97.6%; in assay [8], 106%; in assay [9] it was -11.8% (active); in assay [10], 109%; in assay [11], -46.9% (active); in assay [12], -53% (active). For the same compound, the growth was 91.1% in [13]; 94.3% in [14]; 101% in assay [15]; 97.7% in [16]; -9.5% (active) in assay [17]; 97.2% in assay [18]. Besides, in assay [19], the growth was 0.0905% (active).
In the case of `CSc1nc2c(c(=O)[nH]1)C(c1ccc(Cl)cc1)C1=C(N2)/C(=C/c2ccc(Cl)cc2)CNC1` (stereo not drawn), the growth in [1] is 69%; in assay [2], 78.9%; in assay [3] it was 64.1%; in assay [4], -2.54% (active); in assay [5], 37.3%; in assay [6], 79.3%. For the same compound, the growth is 32.2% in assay [7]; 88.4% in [8]; 29.2% in [9]; 39.3% in assay [10]; 8.37% (active) in assay [11]; 91.9% in assay [12]. The growth in assay [13] was 40.4%; in assay [14], 52.3%; in assay [15], 10.1%; in assay [20] it was 69.3%; in assay [17] it was 81.9%; in assay [18] it was 64.1%. Moreover, the growth in assay [19] was 13.5%.
In the case of `O=C(NCCCO)c1cc(Cl)ccc1O`, the growth is 8.32% (active) in assay [1]; 24.3% in [2]; 83.6% in assay [3]; 36.3% in assay [4]; 9.74% (active) in assay [5]; -1.53% (active) in [6]. The growth was 38.5% in assay [7]; 49.5% in assay [8]; 25% in [9]; 36.1% in assay [10]; 11.1% in assay [11]; 0.89% (active) in assay [12]. The growth in assay [13] was 28.2%; in [14] it was 40.7%; in [15], 28.4%; in assay [16], 45%; in [17], 16.4%; in [18], 30.3%.
Regarding `N#CCCN(CCO)c1ccccc1`, the growth in assay [1] is 104%; in assay [2] it was 94.6%; in assay [3], 93.7%; in assay [4] it was 95%; in assay [5], 105%; in assay [6] it was 80.6%. The growth is 98.9% in [7]; 96.2% in assay [8]; 104% in [9]; 116% in assay [10]; 98.3% in assay [11]; 96.8% in assay [12]. Further, the growth was 106% in assay [13]; 105% in assay [14]; 111% in assay [15]; 104% in assay [16]; 99.8% in assay [17]; 102% in assay [18].
`Nc1nc(SCc2ccccc2Cl)c(-c2ccccc2)c(SCc2ccccc2Cl)n1`: the growth in assay [1] was 83.2%; in assay [2], 105%; in [3], 107%; in assay [4], 87.9%; in [5] it was 85.6%; in assay [6], 79.3%. Also, the growth is 79.3% in [7]; 104% in assay [8]; 95% in [9]; 98.2% in assay [10]; 85.3% in assay [11]; 110% in assay [12]. Further, the growth in assay [13] is 109%; in [14] it was 115%; in assay [15] it was 105%; in [16], 114%; in assay [17] it was 92.4%; in assay [18], 95.3%.
In the case of `CN(C)c1nc(N)nc(Cn2c(-c3nonc3N)nc3ccccc32)n1`, the growth was 90.4% in assay [1]; 91.3% in assay [2]; 103% in assay [3]; 81% in [4]; 95.6% in [5]; 77.5% in [6]. The growth in assay [7] was 86.7%; in assay [8], 99.2%; in assay [9], 83.7%; in [10], 109%; in [11], 23.1%; in [12] it was 88%. Besides, the growth in assay [13] is 76.7%; in [14], 89.6%; in [15] it was 101%; in assay [16], 86.5%; in [17] it was 93.3%; in [18], 72.7%. Also, the growth in assay [19] was 59.4%.
In the case of `Cc1cc(C(C)(C)C)cc(C)c1CC1=NCCN1`, the growth was 99% in assay [1]; 89.2% in [2]; 102% in [3]; 109% in assay [4]; 118% in assay [5]; 106% in [6]. Further, the growth in [7] was 104%; in [8], 96.9%; in [9], 92.6%; in assay [10], 107%; in assay [11], 90.4%; in assay [12], 99.2%. Moreover, the growth is 109% in assay [13]; 107% in assay [14]; 100% in assay [15]; 96.3% in assay [20]; 106% in assay [17]; 107% in assay [18]. Besides, the growth in assay [19] was 102%.
With `S=c1[nH]nc2sc3ccccc3n12`, the growth was 88% in [1]; 106% in [2]; 125% in assay [3]; 97.9% in assay [4]; 111% in [5]; 98.4% in assay [6]. The growth was 108% in [7]; 111% in assay [8]; 104% in assay [9]; 121% in [10]; 107% in assay [11]; 122% in assay [12]. Further, the growth was 96.7% in assay [13]; 116% in [14]; 110% in [15]; 106% in [16]; 111% in assay [17]; 104% in assay [18]. The growth in assay [19] is 100%.
For the compound `O=C(Nc1cccc(C(F)(F)F)c1)Nc1ccc(OCc2nnc(-c3ccc(Cl)cc3)o2)c(F)c1`, the growth in assay [1] was 68%; in assay [2] it was 94.9%; in [3] it was 86.5%; in assay [4], 50.8%; in [5], 63.9%; in assay [6], 64%. The growth is 50% in assay [7]; 84.2% in assay [8]; 66.5% in assay [9]; 88.1% in [10]; 61% in assay [11]; 55.7% in assay [12]. Further, the growth was 58.8% in assay [13]; 58.2% in [14]; 83.3% in assay [15]; 82.2% in assay [16]; 62.8% in [17]; 73.5% in assay [18]. Also, the growth in assay [19] is 42.9%.
